This is one part of a sample in which hits are shown more often than they occur.
CHX counter: Cycloheximide Counterscreen for Small Molecule Inhibitors of Shiga Toxin. cell reporter, cycloheximide protein synthesis inhibition counterscreen. max response, %. actives 12% (n = 300,000). AID 2314, 2010; in the data active means max response mostly above about 13%, no sharp cut-off; inactive means mostly below about 14%; further: read at 38.3 µM for the half of the compounds with a filed dose
TbPYK inhibitor: qHTS of Trypanosoma Brucei Inhibitors; TbPYK enzyme, Kinase-Glo Plus ATP luminescence, 45 min; Potency, µM (top dose mostly 76.8 µM), most hits filed as inhibitors; actives 0.12% (n = 410,000); AID 624173, 2012; further: nearly all actives have a fitted effect of over 50% in size
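Readout: single end-point luminescence (Kinase-Glo Plus, 10 min). Reaction conditions were TbPYK/substrate plus 130 uM ADP, 45 min at RT, pH 7.2 TEA buffer. No-enzyme wells served as controls, and data were normalized before concentration-response fitting.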
Shiga inhibitor: A qHTS for Small Molecule Inhibitors of Shiga Toxin. Vero cells, Shiga toxin protein synthesis inhibition reporter. inhibition, % at 38.7 µM. actives 9.2% (n = 290,000); in the data active means inhibition mostly above about 28%, no sharp cut-off; inactive means mostly below about 43%
LmPK inhibitor: qHTS Assay for Inhibitors of Leishmania Mexicana Pyruvate Kinase (LmPK); Q27686; purified LmPK, Kinase-Glo ATP luminescence, 1 h; Potency, µM (series often up to 57.5 µM), most hits filed as inhibitors; actives 0.37% (n = 290,000); AID 1721, 2009
Target sequence (Q27686 whole entry, looked up): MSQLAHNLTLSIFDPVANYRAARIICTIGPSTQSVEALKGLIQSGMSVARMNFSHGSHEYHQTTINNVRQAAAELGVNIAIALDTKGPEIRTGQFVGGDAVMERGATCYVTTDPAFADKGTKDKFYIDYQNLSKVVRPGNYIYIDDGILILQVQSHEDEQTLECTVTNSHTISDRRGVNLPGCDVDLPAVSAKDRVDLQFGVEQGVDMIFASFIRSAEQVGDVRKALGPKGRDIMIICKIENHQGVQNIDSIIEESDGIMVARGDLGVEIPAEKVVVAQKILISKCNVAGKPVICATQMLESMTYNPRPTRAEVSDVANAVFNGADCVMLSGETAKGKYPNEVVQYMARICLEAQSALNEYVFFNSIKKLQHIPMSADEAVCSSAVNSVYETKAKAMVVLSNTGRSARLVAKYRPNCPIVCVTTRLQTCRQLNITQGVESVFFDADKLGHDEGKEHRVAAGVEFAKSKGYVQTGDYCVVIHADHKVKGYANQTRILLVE
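ATP generated from ADP (0.1 mM) and PEP (0.5 mM) by 0.1 nM LmPK over 1 h at room temperature (pH 7.2 imidazole buffer) was detected by coupled luciferase luminescence. Values were normalized to uninhibited and no-enzyme wells.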
Giardia FBPA inh: qHTS Assay for Inhibitors of Fructose-1,6-bisphosphate Aldolase from Giardia Lamblia; Potency, µM (doses to about 59.6 µM), hits mostly inhibitors; purified Giardia FBPA; actives 0.71% (n = 290,000); AID 2451, 2010; A8B2U2; further: nearly all actives have a fitted effect of over 55% in size
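40 nM FBPA preincubated 10 min at RT with compound (up to 57.5 uM final), then substrate plus GAPDH/TPI/NAD/arsenate coupling and diaphorase/resazurin added. Fluorescence read after 20 min at RT, 525/598 nm.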
RE007 growth inh: qHTS Assay for Inhibitors of the HIV-1 protein Vpr. actives 0.21% (n = 360,000). Potency, µM (titrated, usually from 92.2 µM), actives largely listed as inhibitors. S. pombe RE007 Vpr strain, BacTiter-Glo ATP luminescence, 24 h; active means well fitted falling curve with a large enough effect; inconclusive means small, poorly fitted or top-dose-only effect; inactive means no such curve, though single readings can be large or run the other way; further: nearly all actives have a fitted effect of over 50% in size
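Fission yeast RE007 carrying one integrated HIV-1 vpr copy, seeded at OD 0.01 in PMG+AL medium with 23 nL pinned compound. Grown 24 h at 30 degrees; viability read by BacTiter-Glo luminescence after 5 min.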
A number is an active result; – = inactive; ? = inconclusive; · = no result shown; [ ] = dose if it differs, or a comment. Unless noted, the call rests on the fitted dose curve; in most records, active means well fitted curve in the direction sought with a large enough effect; inconclusive means small, poorly fitted or top-dose-only effect, or another doubt; inactive means no such curve, though single readings can be large; an effect the other way counts as inactive or inconclusive.

SMILES | CHX counter | TbPYK inhibitor | Shiga inhibitor | LmPK inhibitor | Giardia FBPA inh | RE007 growth inh
COc1cc(/C(C)=N/N2CCN(c3ccccc3OC)CC2)ccc1O | 22 | – | – | – | – | –
COc1ccc(-c2csc(NC(=O)CSc3nc(C)cs3)n2)cc1 | · | – | · | · | · | –
O=C(CC1SC(=O)N(c2ccccc2)C1=O)Nc1ccc(Br)cc1 (stereo not drawn) | 24 | – | 51 | – | – | –
Cc1cc(-c2ccc(NC(=O)[C@@H]3CCCC[C@@H]3C(=O)O)c(C)c2)ccc1NC(=O)[C@@H]1CCCC[C@@H]1C(=O)O | – | – | – | – | – | –
Oc1ccc(-c2csc(Nc3ccccn3)n2)c(O)c1 | 34.0 | – | 130.6 | – | – | –
COc1cc(-c2noc(-c3ccc(NCC4CCCO4)c([N+](=O)[O-])c3)n2)cc(OC)c1OC (stereo not drawn) | · | – | · | · | · | ·
Cc1occc1C(=O)NNC(=O)c1ccccc1C(=O)O | 24 | – | 69 | – | – | –
O=c1c(N2CCN(c3cccc(C(F)(F)F)c3)CC2)csc2ccccc12 | · | – | · | · | · | ·
CO/N=C(/C(=O)NC1C(=O)N2C(C(=O)O)=C(CSc3nc(=O)c(O)nn3C)CSC12)c1csc(N)n1 (stereo not drawn) | · | – | · | · | ? | ·
CC[C@]12CCCN3CCc4c(n(c5ccccc45)C(=O)C1)[C@H]32 | · | · | · | · | – | ·
COc1ccc(OCc2cc(C(=O)NC(C)Cc3cccnc3)no2)c(Cl)c1 (stereo not drawn) | 27 | – | – | – | · | –
Cc1cc(C)c2c(=O)n3c(nc2c1)C(C)NC(=O)c1cccnc1-3 (stereo not drawn) | · | – | · | · | · | –
CC(/C=N/NC(=O)CSc1nc2ccccc2n1C)=C\c1ccco1 | – | – | – | – | – | –
COc1cc(/C=C2\SC(=S)N(NC(=O)c3ccc(O)c(OC)c3)C2=O)ccc1O | 21.5 | – | – | – | – | –
COc1ccc(-c2ccc(C(=O)NCCc3ccccc3)c3occc23)c(C)c1 | · | – | · | · | · | –[18.4 µM]
Cc1ccc(C)c(OCc2cc(C(=O)N3CCc4sccc4C3)no2)c1 | – | – | – | – | · | –
S=C(Nc1ccc2nccnc2c1)N1CCOCC1 | 36.9 | – | 48.2 | – | 14.1µM | –
CN(C)CC1CC/C(=C\c2ccc(O)cc2)C1=O (stereo not drawn) | · | ? | · | · | · | 11µM
Cc1nc2ccn(Cc3cccs3)c(=O)c2cc1C(=O)N1CCN(c2ccccc2)CC1 | · | – | · | · | · | ·
O=C(NCc1cc(Cl)cc(Cl)c1)c1csc(COCCO)n1 | · | – | · | · | · | –
COc1ccccc1OC(=O)Nc1ccc(Cl)cc1 | 31.9 | – | 58.1 | – | – | –
O=C(Nc1ccc2c(c1)OCO2)C1CC(c2ccc(Cl)cc2)=NO1 (stereo not drawn) | – | – | – | – | – | –
Cc1ccc(-c2nc3ccccc3s2)cc1NC(=S)NC(=O)/C=C/c1ccco1 | 29 | – | 63 | – | – | –
C(=N\N1CCOCC1)/c1nc(-c2ccccc2)n2ccccc12 | – | – | – | – | – | –
CCCCn1c(N)c(N(CCOC)C(=O)COC(=O)CCOc2ccccc2C)c(=O)[nH]c1=O | · | – | · | · | · | –
SMILES | CHX counter | TbPYK inhibitor | Shiga inhibitor | LmPK inhibitor | Giardia FBPA inh | RE007 growth inh
CCN(CC)S(=O)(=O)c1ccc(NC(=O)c2ccc(CN3CCOCC3)cc2)cc1 | – | – | – | – | – | –
O=C(N/C(=N\O)c1ccccc1)Nc1ccc(Cl)cc1 | – | – | 48 | – | – | –
Oc1ccccc1OCc1nc2ccccc2s1 | 35.1 | – | 142.6 | – | – | –
CCC(C(=O)NCc1ccco1)N(C(=O)CNS(=O)(=O)c1ccccc1)c1ccc(OC)cc1 (stereo not drawn) | – | – | – | – | – | –
Cc1ccc(S(=O)(=O)Cc2cn3cccnc3n2)cc1 | – | – | – | – | – | –
O=C1CN(c2ccccc2)C(=O)N1 | – | – | – | – | – | –
Cc1cc(C(=O)N/N=C/c2cc(N=Nc3ccccc3)ccc2O)n[nH]1 | 17 | – | – | – | – | –
CN(C)c1ccc(/C=C/c2nc3ccccc3c(=O)[nH]2)cc1 | 33.8 | – | 38.9 | – | – | ·
Cc1cc(=O)oc2cc(NC(=O)Cc3ccccc3)ccc12 | – | – | 45 | – | – | –
Clc1ccc(-c2ccn[nH]2)cc1 | 53 | – | 147 | –[11.5 µM] | – | –
CCC(Sc1nc2ccccc2c(=O)[nH]1)C(=O)Nc1ccc(C(C)=O)cc1 (stereo not drawn) | 32.2 | – | 59.1 | – | – | –
Nc1nc(SCc2ccc(Cl)c(Cl)c2)n[nH]1 | – | – | – | – | – | –
Oc1ccc(Cl)cc1CNCc1cccc2ccccc12 | · | – | · | · | · | –
O=C(COC(=O)c1cccc2c1C(=O)c1ccccc1C2=O)NC1CCCCC1 | – | – | – | – | – | –
CC(C)c1ccc(NC(=O)Cc2cn(C)c3ccccc23)cc1 | 13.8 | – | – | – | – | –
N#C/C(=C/c1ccc(N2CCOCC2)o1)c1ccc(Cl)cc1 | 36 | ? | – | – | ? | ?
O=S1(=O)C2CC3C=CC2(O3)C(O)C(Cc2ccccc2)N1Cc1cccc(F)c1 (stereo not drawn) | – | · | – | · | – | ·
Cc1cc(C(=O)Nc2ccncc2)c(C)o1 | · | – | · | · | · | –
Cc1ccc(OCCSc2nc3ccc(NC(=O)c4ccco4)cc3s2)cc1 | · | – | · | · | · | ·
COCCN1CCN(C(=O)c2ccc3oc(CCc4ccccc4)nc3c2)CC1 | 23 | – | – | – | · | –
N#CC1=C(c2ccccc2)/C(=C/c2ccccc2)OC1=O | – | – | – | – | – | –
O=C(Nc1ccc(NC(=O)c2ccco2)cc1)c1ccco1 | – | – | – | – | · | –
N#Cc1ccccc1CSc1nnc(Cc2ccccc2)o1 | 21 | – | 53 | – | – | –
O=C(Nc1ccc2nc3n(c(=O)c2c1)CCCC3)c1cccc(F)c1 | 42 | – | 39 | – | – | –
CCN(CC)CCCC(C)n1c(-c2ccccc2)nc2c(NCCO)nc(C)nc21 (stereo not drawn) | · | · | · | · | – | ·
Cc1occc1C(=O)Nc1ccc(OCc2ccccc2)cc1 | – | ? | – | – | – | ?
CC(=O)N1CCn2c3ccc(C)cc3c3cccc1c32 | 24 | – | 47 | – | – | ?
CCn1c(SCC(N)=O)nnc1C(C)C | – | – | – | – | – | –

Screening data from PubChem.
